Inconclusive results are not listed. The source made the active and inactive calls. Unless noted, calls come from the whole dose curve.
What was measured:
[1] = target: Thyrotropin receptor (Homo sapiens) (UniProt P16473); assay: qHTS assay to identify small molecule agonists of the thyroid stimulating hormone receptor (TSHR) signaling pathway (AID 1224843); note: nearly all actives have a fitted effect of over 45% in size
Procedure, shortened: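 Compounds are titrated over 15 concentrations, in triplicate, onto TSHR-HEK293 cells seeded at 800/well. Plates sit 30 min at room temperature before cAMP-d2 and anti-cAMP cryptate are added; signal is read after a further hour.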

[2] = qHTS assay to identify small molecule agonists of the hypoxia (HIF-1) signaling pathway - cell viability counter screen (AID 1224844); note: nearly all actives have a fitted effect of over 50% in size
Procedure, shortened: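 Cytotoxicity was measured in parallel with the HRE-driven beta-lactamase readout: after 17 hrs of compound exposure at 37C, HRE-bla ME-180 cells received CellTiter-Glo and luminescence was recorded 30 min later.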

[3] = qHTS assay to identify small molecule agonists of H2AX (AID 1224845; active = well fitted activation curve with a large enough effect in the signal ratio in the repeat runs, not every such curve was filed as active; the % refers to the signal ratio)
Procedure, shortened: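 Wild-type CHO-K1 cells plated overnight, then exposed 3 hr at 37C to compounds at 15 concentrations (0.76% DMSO). Lysed, then HTRF anti-pH2AX(S139)-cryptate/anti-H2AX-d2 detection after 24 hr at room temperature; emissions 665 and 620 nm.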

[4] = qHTS assay to identify small molecule agonists of the hypoxia (HIF-1) signaling pathway (AID 1224846; active = well fitted activation curve with a large enough effect in the signal ratio in the repeat runs, not every such curve was filed as active; the % refers to the signal ratio)
Procedure, shortened: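 Compounds from the Tox21 10K library, dissolved in DMSO, are tested for induction of a hypoxia response element–controlled beta-lactamase reporter in ME-180 cells. Exposure lasts 17 hrs at 37C after a 5 hr settling period, followed by CCF4-AM FRET substrate.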

[5] = qHTS assay to identify small molecule agonists of H2AX - cell viability counter screen (AID 1224847); note: top concentration of the series differs between compounds; nearly all actives have a fitted effect of over 30% in size
Procedure, shortened: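 CHO-K1 wt, 1000 cells/well, o/n 37C; cpds 15 conc, 3 h 37C, 0.76% DMSO; CellTiter-Glo, 30 min RT, luminescence.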

[6] = qHTS RealTime-Glo MT Cell Viability Assay in HepG2 cells - 24 hour (AID 1224867; active = well fitted curve in the direction sought with a large enough effect in the repeat runs; an effect the other way counts as inactive or inconclusive; note: nearly all actives have a fitted effect of over 50% in size)
Procedure, shortened: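 HepG2 cells were seeded at 600 cells/well together with NanoLuc luciferase and a cell-permeant prosubstrate, preincubated 5 h at 37 C/5% CO2, then pin-dosed with compounds in DMSO. Nonlytic luminescence from viable cells was read at each time point.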

[7] = qHTS RealTime-Glo MT Cell Viability Assay in HEK293 cells - 32 hour (AID 1224868; active = well fitted curve in the direction sought with a large enough effect in the repeat runs; an effect the other way counts as inactive or inconclusive; note: top concentration of the series differs between compounds; nearly all actives have a fitted effect of over 50% in size)
Procedure, shortened: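 HEK293 cells were seeded at 600 cells/well together with NanoLuc luciferase and cell-permeant prosubstrate, preincubated 5 h at 37 C/5% CO2, then given compound in DMSO by pintool. Luminescence from viable-cell prosubstrate reduction was read repeatedly over 40 h.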

[8] = A CellTox Green Cytotoxicity Assay to monitor cytotoxicity in HEK293 cells - 0 hour (AID 1224869; active = well fitted curve in the direction sought with a large enough effect in the repeat runs; an effect the other way counts as inactive or inconclusive; note: nearly all actives have a fitted effect of over 50% in size)
Procedure, shortened: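 Cells (HEK293, 600/well) and dye reagent are dispensed together. After 5 h at 37 C, 23 nL compound is pinned in. Plates stay at 37 C for 40 h with fluorescence read at 0h, 8h, 16h, 24h, 32h and 40h.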

[9] = qHTS assay to identify small molecule antagonists of the estrogen related receptor (ERR) signaling pathway from Tox21 library (AID 1224848; active = well fitted curve in the direction sought with a large enough effect in the repeat runs; an effect the other way counts as inactive or inconclusive; note: nearly all actives have a fitted effect of over 50% in size)
Procedure, shortened: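 First, 2,000 ERR cells per well were plated and held 6 h at 37 C/5% CO2. Next, compounds in DMSO were pinned in and left 18 h at 37 C. Finally, ONE-Glo was added and luminescence read after 30 min at room temperature.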

[10] = qHTS assay to identify small molecule agonists of the estrogen related receptor (ERR) signaling pathway from Tox21 library (AID 1224849); settings: ERR reporter cell line, ONE-Glo luciferase, 18 h; at 92.4 µM (top of the series) unless noted; note: nearly all actives have a fitted effect of over 15% in size
Procedure, shortened: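 Cells carrying the ERR reporter were plated and allowed to settle for 6 h, exposed to library compounds for 18 h at 37 C, then lysed with ONE-Glo and luminescence measured.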
% is set by controls: 0 for no effect and ±100 for the full control effect.

Thyrotropin receptor (Homo sapiens), sequence (P16473 whole entry, looked up): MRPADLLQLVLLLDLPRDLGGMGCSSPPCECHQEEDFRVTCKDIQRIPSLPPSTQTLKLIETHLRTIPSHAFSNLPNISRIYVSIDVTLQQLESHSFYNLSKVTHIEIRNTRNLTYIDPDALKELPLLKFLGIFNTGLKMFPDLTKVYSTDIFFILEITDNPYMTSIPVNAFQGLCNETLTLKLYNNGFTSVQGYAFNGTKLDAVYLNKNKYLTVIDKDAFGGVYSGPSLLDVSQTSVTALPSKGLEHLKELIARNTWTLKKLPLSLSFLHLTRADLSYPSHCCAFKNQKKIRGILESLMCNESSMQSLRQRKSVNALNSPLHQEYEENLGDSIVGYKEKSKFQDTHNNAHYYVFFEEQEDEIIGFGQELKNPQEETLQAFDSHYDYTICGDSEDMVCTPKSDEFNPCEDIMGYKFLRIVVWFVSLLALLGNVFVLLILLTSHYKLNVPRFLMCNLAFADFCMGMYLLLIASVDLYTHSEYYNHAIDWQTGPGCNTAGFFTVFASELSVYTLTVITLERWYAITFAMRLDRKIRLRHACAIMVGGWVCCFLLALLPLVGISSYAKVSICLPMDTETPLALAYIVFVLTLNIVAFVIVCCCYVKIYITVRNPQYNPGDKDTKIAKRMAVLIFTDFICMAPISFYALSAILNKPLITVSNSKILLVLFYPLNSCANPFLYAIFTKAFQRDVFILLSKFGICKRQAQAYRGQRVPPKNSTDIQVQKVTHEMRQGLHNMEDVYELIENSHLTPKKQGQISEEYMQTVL

CC(C)=CC(=O)O
inactive: outcome [1] | Potency [2] | outcome [3] | outcome [4] | Potency [5] | outcome [6] | Potency [7] | Potency [8]

C=CCOCC(O)CS(=O)(=O)O (stereo not given)
inactive: outcome [1] | Potency [2] | outcome [3] | outcome [4] | Potency [5] | outcome [6] | Potency [7] | Potency [8]

CO[Si](CCCNCCC[Si](OC)(OC)OC)(OC)OC
inactive: outcome [1] | Potency [2] | outcome [3] | outcome [4] | Potency [5] | outcome [6] | Potency [7] | Potency [8]

O=C1OC(=O)c2cc([N+](=O)[O-])ccc21
inactive: outcome [1] | Potency [2] | outcome [3] | outcome [4] | Potency [5] | outcome [6] | Potency [7] | Potency [8]

O=C(O)C1CCC1
inactive: outcome [1] | Potency [2] | outcome [3] | outcome [4] | Potency [5] | outcome [6] | Potency [7] | Potency [8]

Fc1ccccc1-c1ccccc1
inactive: outcome [1] | Potency [2] | outcome [3] | outcome [4] | Potency [5] | outcome [6] | Potency [7] | Potency [8]

Nc1ncnc2c1ncn2Cc1c(F)cccc1Cl
inactive: outcome [1] | Potency [2] | outcome [3] | outcome [4] | Potency [5] | Potency [9] | activity change, positive = activation [10] 0.331% [at 42.5 µM] | outcome [6] | Potency [7] | Potency [8]

O=C1CC2(CCCC2)CC(=O)N1
inactive: outcome [1] | Potency [2] | outcome [3] | outcome [4] | Potency [5] | outcome [6] | Potency [7] | Potency [8]

CC1=CC(C)C(C=O)C(C)C1 (stereo not given)
inactive: outcome [1] | Potency [2] | outcome [3] | outcome [4] | Potency [5] | outcome [6] | Potency [7] | Potency [8]

C=CC(=O)OCCCCCC
inactive: outcome [1] | Potency [2] | outcome [3] | outcome [4] | Potency [5] | outcome [6] | Potency [7] | Potency [8]

c1ccc2cnncc2c1
inactive: outcome [1] | Potency [2] | outcome [3] | outcome [4] | Potency [5] | Potency [9] | activity change, positive = activation [10] -2.66% | outcome [6] | Potency [8]

CC1(C)SC(C)(C)SC(C)(C)S1
inactive: outcome [1] | Potency [2] | outcome [3] | outcome [4] | Potency [5] | Potency [9] | activity change, positive = activation [10] -8.06% | outcome [6] | Potency [8]

COC[C@H](c1ccc(C(F)(F)F)cc1)N1CCN(C2(C)CCN(C(=O)c3c(C)ncnc3C)CC2)C[C@H]1C
inactive: outcome [1] | Potency [2] | outcome [3] | outcome [4] | Potency [5] | Potency [9] | activity change, positive = activation [10] -5.81% [at 42.5 µM] | outcome [6] | Potency [7] | Potency [8]

CCOC(=O)Nc1ccc2c(c1)N(C(=O)CCN1CCOCC1)c1ccccc1S2
inactive: outcome [1] | Potency [2] | outcome [3] | outcome [4] | Potency [5] | outcome [6] | Potency [7] | Potency [8]

CCCCCCC(CCCCCCCCCCC(=O)OCC(COC(C)=O)OC(C)=O)OC(C)=O (stereo not given)
inactive: outcome [1] | Potency [2] | outcome [3] | outcome [4] | Potency [5] | outcome [6] | Potency [7] | Potency [8]

NCCN1CCNC1=O
inactive: outcome [1] | Potency [2] | outcome [3] | outcome [4] | Potency [5] | outcome [6] | Potency [7] | Potency [8]

NC(=O)CCCCC1CCSS1 (stereo not given)
inactive: outcome [1] | Potency [2] | outcome [3] | outcome [4] | Potency [5] | outcome [6] | Potency [7] | Potency [8]

C=CCOc1nc(OCC=C)nc(OCC=C)n1
inactive: outcome [1] | Potency [2] | outcome [3] | outcome [4] | Potency [5] | outcome [6] | Potency [7] | Potency [8]

CC(C)[N+](C)(C)CC(O)COc1cccc2ccccc12 (stereo not given)
inactive: outcome [1] | Potency [2] | outcome [3] | outcome [4] | Potency [5] | outcome [6] | Potency [7] | Potency [8]

CCCCCC[C@@H](CCC)C(=O)O
inactive: outcome [1] | Potency [2] | outcome [3] | outcome [4] | Potency [5] | activity change, positive = activation [10] -23% [at 42.5 µM] | outcome [6] | Potency [7] | Potency [8]

CCCCCCCCCCCCCCCCCC(=O)OCCCCCCCCCCCCCC(C)C
inactive: outcome [1] | Potency [2] | outcome [3] | outcome [4] | Potency [5] | outcome [6] | Potency [7] | Potency [8]

N[C@@H](CS)C(=O)O
inactive: outcome [1] | Potency [2] | outcome [3] | outcome [4] | Potency [5] | outcome [6] | Potency [7] | Potency [8]

CC(=O)CCc1ccc(O)cc1
inactive: outcome [1] | Potency [2] | outcome [3] | outcome [4] | Potency [5] | outcome [6] | Potency [7] | Potency [8]

COCCOC(=O)CC#N
inactive: outcome [1] | Potency [2] | outcome [3] | outcome [4] | Potency [5] | outcome [6] | Potency [7] | Potency [8]

C1CCCCCCCCCCC1
inactive: activation [1] -4.17% [at 19 µM] | activity change, negative = cytotoxicity [2] 3.97% [at 15.8 µM] | activation (H2AX phosphorylation) [3] 1.29% [at 31.6 µM] | activation [4] 0.351% [at 15.8 µM] | activity change, negative = cytotoxicity [5] 0.456% [at 31.6 µM] | activity, negative = inhibition [9] -2.47% [at 19 µM] | activity change, positive = activation [10] -0.61% [at 19 µM] | activity change, negative = cytotoxicity [6] 3.08% [at 15.8 µM] | cytotoxicity [8] -14.8% [at 15.8 µM]

O=C(O)C(O)[C@H](O)[C@@H](O)[C@H](O)[C@H](O)CO (stereo not given in full)
inactive: outcome [1] | Potency [2] | outcome [3] | outcome [4] | Potency [5] | activity change, positive = activation [10] -30.1% | outcome [6] | Potency [8]

Cc1c(F)cc2c(=O)c(C(=O)O)cn3c2c1CCC3C (stereo not given)
inactive: outcome [1] | Potency [2] | outcome [3] | outcome [4] | Potency [5] | activity change, positive = activation [10] -37.3% [at 42.5 µM] | outcome [6] | Potency [7] | Potency [8]

Source: PubChem BioAssay (Tox21)
